We go through 93 compounds from PubChem BioAssay AID602440 (Sanford-Burnham Center for Chemical Genomics, 2012).

About 2,300 (0.64%) of roughly 360,000 compounds were called active. This is one part of a sample in which actives are shown more often than they occur. No stated cut-off is given here; in the data, active means inhibition mostly above about 40% (no sharp cut-off); inactive means mostly below about 27%.

The target in the test is Sentrin-specific protease 8 (Homo sapiens) (UniProt Q96LD8). Kind of test: blockers of SENP8 deneddylase activity – biochemical, fluorescence, Nedd8 protein substrate, uHTS, primary screen (AID 602440). Conditions: recombinant SENP8, Nedd8 substrate fluorescence; at 20 µM; active compounds read high.
Sequence of Sentrin-specific protease 8 (Homo sapiens) (Q96LD8 whole entry, looked up): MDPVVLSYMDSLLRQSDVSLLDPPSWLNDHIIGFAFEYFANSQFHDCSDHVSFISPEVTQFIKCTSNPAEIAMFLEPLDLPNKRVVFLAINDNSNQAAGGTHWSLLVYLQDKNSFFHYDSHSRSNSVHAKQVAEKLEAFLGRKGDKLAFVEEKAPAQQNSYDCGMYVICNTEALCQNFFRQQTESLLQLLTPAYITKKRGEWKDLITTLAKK
In the case of `COc1ccccc1C1SCCN1C(=O)c1ccc([N+](=O)[O-])cc1` (stereo not drawn), the inhibition (in general, the drop in the measured response relative to a control, in per cent) was 8.4% (inactive).
To `COc1ccc(C(=O)N2CCC(C(=O)Nc3cccc(C)c3)CC2)cc1OC` belongs 9.3% (inactive); to `CC1=C/C(=N\OS(=O)(=O)c2ccccc2)C=CC1=O`, 52.9% (active); to `CCCCN(CC(=O)NC(C)(C)C)C(=O)C(=O)Nc1ccc2c(c1)OCCO2`, 17% (inactive).
Next, `O=C(CN(C(=O)CNC(=O)c1cccs1)c1cccc(F)c1)NC1CCCCC1`: 11.2% (inactive); `O=C(Cc1ccccc1)Nc1ccc(C(=O)Nc2ccccc2C(=O)O)cc1`: -13.4% (inactive).
Next, `Nc1ccc2[nH]c(=S)sc2c1`: -81.4% (inactive).
Take `C=CCOc1ccc(/C=C2\SC(=S)N(CCC(=O)O)C2=O)cc1`: the inhibition was 40.8% (active).
As to `Cc1ccc(NS(=O)(=O)c2ccc3c(c2)oc(=O)n3C)c(C)c1`, the inhibition is 12.2% (inactive).
Next, `OCc1n[nH]c(CO)n1`: 6.5% (inactive); `O=C(NCCCN1CCN(c2ccc(F)cc2)CC1)Nc1ccc([N+](=O)[O-])cc1`: 44.8% (active).
For `CCOc1ccc(NCCC(=O)c2ccc3c(c2)OCO3)cc1`, the inhibition is 37.1% (active).
Next, `CCN1C(=O)[C@@H]2[C@@H](c3ccc(-c4ccccc4)cc3)N3CCCC[C@@]3(C(=O)OC)[C@@H]2C1=O`: 3.1% (inactive).
Turning to `Cc1cc(C)nc(N2C(=O)CC(Cc3ccccc3)C2=O)n1` (stereo not drawn), the inhibition is 2.8% (inactive).
Take `COC(=O)C1=C(C)NC(=S)NC1c1ccc(OCC(=O)N2CC(C)OC(C)C2)c(OC)c1` (stereo not drawn): the inhibition is 3.3% (inactive).
Consider `COC(=O)c1ccc(C2C3=C(Nc4nnnn42)c2ccccc2OC3)cc1` (stereo not drawn), for which the inhibition is -273% (inactive).
To `CCC(=O)c1ccc(OCC(=O)OCC(=O)N2CCc3ccccc3C2)cc1` belongs 18.9% (inactive).
On to `CCOC(=O)N1CCC(Nc2c(NCCCN3CCN(CC)CC3)c(=O)c2=O)CC1`, for which the inhibition was 20.5% (inactive).
Next, `Cc1[nH]n(C)c(=O)c1N=Nc1ccc(S(C)(=O)=O)cc1`: 28.1% (inactive); `Cc1cccc(N2CC(C(=O)Nc3ccccc3N3CCCC3)CC2=O)c1C` (stereo not drawn): 14.3% (inactive).
Next, `Cc1ccc(F)cc1NC(=O)c1cccc(N(C)C)c1`: -82.7% (inactive).
As to `O=C1OCCN1C(=O)[C@H]1[C@H](c2ccc(Cl)cc2)C(c2cccc(Cl)c2)=NN1c1ccc(Br)cc1`, the inhibition was -366% (inactive).
`Cn1nc(C(F)(F)F)c(C(=O)Nc2cccc(C(F)(F)F)c2)c1SCc1ccc(Cl)cc1`: the inhibition was 5.4% (inactive).
Turning to `O=S(=O)(c1ccc(-c2ccccc2)cc1)N1CCCC1`, the inhibition was 7.9% (inactive).
To `CN(C)c1ccc(/C=C2\NC(=S)N(Cc3ccccc3)C2=O)cc1` belongs 46.7% (active); to `CCOC(=O)N1CCN(C(=O)C[C@@H]2C[C@@]3(C(=O)OC)CC(C)(C)CC=C3N(Cc3ccco3)C2=O)CC1`, 26.3% (inactive).
Take `COc1ccc2[nH]c(=O)c(CN(Cc3cccnc3)S(=O)(=O)c3ccccc3F)cc2c1`: the inhibition is -316% (inactive).
Take `COc1ccc(-c2c(NC(=O)c3ccco3)oc3ccc(Cl)cc3c2=O)cc1`: the inhibition was -71.5% (inactive).
To `CC(=O)NNc1cc(=O)c2c(=O)n(C)c(=O)n(C)c2[nH]1` belongs 15.9% (inactive); to `CCOC(=O)CNC(=O)N1c2ccccc2Sc2ccccc21`, 47.5% (active); to `O=[N+]([O-])c1ccc(N2CCN(S(=O)(=O)c3ccc4ccccc4c3)CC2)cc1NCc1ccco1`, 28.5% (inactive).
`COc1ccc(CN2CN(C(C)C)CSC2=S)cc1`: the inhibition was 6.1% (inactive).
To `Cc1ccc(Nc2nc(CSc3nnc(-c4ccncc4)n3-c3ccccc3C)cs2)cc1` belongs 11.2% (inactive); to `O=[N+]([O-])c1ccc(N2CCN(S(=O)(=O)c3ccccc3)CC2)cc1N1CCc2ccccc2C1`, -132% (inactive); to `Cc1ccc(NS(=O)(=O)c2ccc(N/N=C/c3ccccc3OCC(=O)O)c([N+](=O)[O-])c2)c(C)c1`, 49.7% (active).
In the case of `CCOc1c(Br)cc(/C=C2\C(=O)N(CCC#N)N=C2C)cc1OC`, the inhibition was 50.8% (active).
To `CC(C)(C)c1cc(P(=O)(c2ccccc2)c2ccccc2)ccc1O` belongs 20.7% (inactive); to `Cc1ccc(S(=O)(=O)N/N=C(\c2ccccc2)C2CC2)cc1`, 3.3% (inactive).
To `O=c1[nH]c2ccccc2s1` belongs 44.5% (active).
In the case of `COc1ccc2c(C(=O)c3ccc(C)cc3)n(CCC(N)=O)[n+]([O-])c2c1`, the inhibition was 2.6% (inactive).
Regarding `Cc1cccc(N(Cc2ccccc2)C(=O)c2ccccc2F)c1`, the inhibition was 10.3% (inactive).
For the compound `CC(C)(C)n1c(=O)[nH]c2c(c1=O)CCC2`, the inhibition is 16.6% (inactive).
To `CCOC(=O)CNC(=O)/C=C/c1c(Cl)cccc1Cl` belongs 16.6% (inactive); to `COc1cccc(N(CC(=O)NCCSc2ccccn2)S(C)(=O)=O)c1`, 40.3% (active); to `COc1ccc(-c2[nH]ncc2CN(C)Cc2cc(C)[nH]n2)c(F)c1`, 8.6% (inactive).
Take `O=S(=O)(Nc1ccc(-n2cnnn2)cc1)c1ccc(Cl)cc1`: the inhibition is 5.5% (inactive).
Turning to `COc1ccc(S(=O)(=O)/N=C2\C=C(NS(=O)(=O)c3ccccc3)C(=O)c3ccccc32)cc1`, the inhibition is 70% (active).
As to `CC(C)N(C(=O)[C@H]1C[C@H](CC(=O)NC(C)(C)C)C(=O)N2CCc3c([nH]c4ccc(Cl)cc34)[C@]12C)C(C)C`, the inhibition is 19% (inactive).
On to `NC1=CC(=O)C(=O)c2cccnc21`, for which the inhibition was 95% (active).
Consider `Cc1cc(C)cc(NC(=O)NC2CCCCCCC2)c1`, for which the inhibition is 1.8% (inactive).
For the compound `COc1ccc2c(c1)c(=Cc1ccc(N(C)C)cc1)c1cc(-c3ccccc3)[n+](C)n12`, the inhibition is -127% (inactive).
To `O=C(NC1=CC(=O)c2ccccc2C1=O)c1ccccc1` belongs 44.7% (active); to `Cc1cccc(C)c1NC(=O)C(c1cccc2ccccc12)n1c(=O)c(-c2ccco2)nc2ccccc21` (stereo not drawn), -458% (inactive).
As to `COC(=O)C1=C(C(=O)OC)C(c2cc([N+](=O)[O-])ccc2O)c2sc(=O)[nH]c2S1` (stereo not drawn), the inhibition is 38.8% (inactive).
`CC(=O)NC(Cc1ccc(F)cc1)C(=O)O` (stereo not drawn): the inhibition was 2% (inactive).
To `CC(C)N(C(=O)Cn1cc(S(=O)(=O)CC(=O)N2CCOCC2)c2ccccc21)C(C)C` belongs 5.7% (inactive); to `CC(=O)N1CCN(S(=O)(=O)c2cccc(C(=O)NC3CCC(C)CC3)c2)CC1` (stereo not drawn), 43.9% (active).
To `NC(=O)C1CC=CCC1C(=O)OCC(Cl)=C(Cl)Cl` (stereo not drawn) belongs 1.1% (inactive).
To `Cn1c(N)c(C(=O)COC(=O)C23CC4CC(CC(C4)C2)C3)c(=O)n(C)c1=O` belongs 12% (inactive); to `CN(CC(=O)Nc1ccc(F)cc1)C(=O)c1ccc(-c2ccc(Cl)cc2)o1`, -23.1% (inactive); to `CCc1nnc(NC(=O)CCN(c2ccc(C)cc2)S(=O)(=O)c2ccccc2)s1`, 14.8% (inactive).
Take `O=C(Nc1cc2c3c(c1)C1CCCC1CN3CC1CCCC21)c1ccc([N+](=O)[O-])cc1` (stereo not drawn): the inhibition is 40.6% (active).
To `CCOc1ccc(S(=O)(=O)N2CCN=C2Cc2ccccc2)cc1C` belongs 23.3% (inactive); to `C/C(=N\NC(=O)c1ccc(C)cc1)C1C(=O)c2ccccc2C1=O`, 38.5% (inactive).
In the case of `Cc1ccc(S(=O)(=O)/N=C2\C=C(NS(=O)(=O)c3ccc(C)cc3)C(=O)c3ccccc32)cc1`, the inhibition is 89.9% (active).
Next, `COc1ccc([C@H]2N[C@]3(CCCN(Cc4ccco4)C3=O)[C@H]3C(=O)N(C)C(=O)[C@@H]23)cc1`: -14% (inactive); `O=c1[nH]n2c(=O)c3c([nH]c2c1N=Nc1ccccc1)CCC3`: 46.3% (active).
As for `Cc1cccc2nc(CNc3ccc(F)cc3)cn12`, the inhibition was -86.7% (inactive).
With `CCN(CC)CCCNC(=O)CCn1nc(-c2ccc(Cl)cc2)ccc1=O`, the inhibition was 13.2% (inactive).
As to `CCOc1cc(/C=N/NC(=O)c2ccncc2)cc(Br)c1O`, the inhibition is 19.2% (inactive).
Consider `Cc1ccc(Cl)c(OCC(=O)N2CCc3ccccc3C2)c1`, for which the inhibition is 20.7% (inactive).
For the compound `COc1ccc(OC)c(NC(=O)c2ccc3c(c2)CCN3S(C)(=O)=O)c1`, the inhibition was 3% (inactive).
Take `COC(=O)c1ccccc1NC(=O)C1CCN(C(=O)N2CCOc3ccccc32)CC1`: the inhibition was -37.2% (inactive).
As for `C/C(=N\NC(=O)CCn1nc(C)cc1C)C(C)(C)C`, the inhibition was 13.5% (inactive).
As to `CC1CN(C(=O)c2ccccc2NS(=O)(=O)c2cccc([N+](=O)[O-])c2)CC(C)O1` (stereo not drawn), the inhibition is 4.5% (inactive).
Turning to `CSCC[C@H](NC(=O)CCCn1nnc2ccccc2c1=O)C(=O)O`, the inhibition was 38.5% (inactive).
As for `Cc1ccc(C2=Nc3c(ccc4ccccc34)C(c3ccncc3)=NN2)cc1`, the inhibition is -6.5% (inactive).
Take `CC1=NOC(=O)/C1=C\c1ccccc1`: the inhibition was 42.9% (active).
Next, `CC(C)c1cc(Cn2c3ccccc3c(=O)n2C(C)Cn2cc(C3CC3)nn2)on1` (stereo not drawn): -395% (inactive); `C/C=N/NC(=O)CCCC(=O)N/N=C/C`: 6.6% (inactive); `Cc1cc(C)cc(OCC(=O)Nc2ccc(N3CCOCC3)cc2N2CCOCC2)c1`: 17.3% (inactive).
As for `COC(=O)C(C)n1cnc2c(nnn2-c2ccc(F)cc2)c1=O` (stereo not drawn), the inhibition is 4.4% (inactive).
To `Cc1ccc(-n2nc3c(=O)n(C(C)C(=O)NCc4ccc5c(c4)OCO5)nc(C)c3c2C)cc1` (stereo not drawn) belongs 3.2% (inactive); to `Cc1ccc(S(=O)(=O)N2CCN(S(=O)(=O)N3CCOCC3)CC2)cc1`, 6.5% (inactive).
Next, `CCOc1cc(NC(=O)Nc2ccccc2)c(OCC)cc1NC(=O)CC`: -0.4% (inactive).
To `C[C@H](NC(=O)CC[C@H]1O[C@@H](n2ccc(=O)[nH]c2=O)[C@H](O)[C@@H]1O)c1cccc2ccccc12` belongs 20.1% (inactive); to `Cn1cccc1C(=O)N1CCc2ccccc2C1`, -0.8% (inactive); to `COc1cc2c(cc1OC)C(=O)NCC(C)(C)O2`, 15.5% (inactive).
Take `NC(=O)COC(=O)c1cc(S(=O)(=O)N2CCN(c3ccccc3)CC2)ccc1Cl`: the inhibition was 14.7% (inactive).
In the case of `Cc1cccc(N2CCN(c3ccc(C(N)=O)cc3[N+](=O)[O-])CC2)c1C`, the inhibition was 15.7% (inactive).
As for `CCN(CC)C(=O)CSc1nc2ccccc2n1CC(=O)N1CCN(c2ccccc2OC)CC1`, the inhibition is 33.5% (inactive).
To `CC1(C)C2CCC1(C)C(OC(=O)CCn1ccnc1)C2` (stereo not drawn) belongs 22.1% (inactive); to `CCc1ccc(-c2nnn(Cc3nn[nH]n3)n2)cc1`, 41.5% (active).
